Holding throughout (format): functional
The test system of test [1] is Plasmodium falciparum. The test can be described thus: GSK_TCMDC: Inhibition of Plasmodium falciparum 3D7 in whole red blood cells, using parasite LDH activity as an index of growth. Test compounds present at 2uM.
For test [2], the system named is Plasmodium falciparum. The experiment in a line: GSK_TCMDC: Inhibition of Plasmodium falciparum Dd2 in whole red blood cells, using parasite LDH activity as an index of growth. Test compounds present at 2uM.
For the next test, the system named is HepG2. The experiment in a line: GSK_TCMDC: Percent inhibition of human HepG2 cell line. Test compounds present at 10uM.

For orientation: Inhibition means the relative decrease from the control value, in per cent. High values mean strong suppression, low ones little suppression.

For the compound `Cl.O=C(C=Cc1cccs1)N(CCCn1ccnc1)c1nc2ccc(F)cc2s1`, the Inhibition in the test with Plasmodium falciparum [1] was 98%; in the test on Plasmodium falciparum [2] it was 28%; with HepG2 it was 0%.
As for `Cc1ccc(NC(=O)c2ccc(CN3CCCN(Cc4cccc(Cl)c4)CC3)cc2)cc1C.O=C(O)C(F)(F)F`, the values for the Inhibition in the test with Plasmodium falciparum [1], in the test with Plasmodium falciparum [2] and in the test with HepG2 were 84%, 18% and 41%, respectively.
For `CCCCCN1C(=O)N(c2ccc(Cl)c(Cl)c2)C(N(O)C(=O)Nc2ccc(Cl)c(Cl)c2)C1(C)C` (stereo not drawn), the figures for the Inhibition in the test with Plasmodium falciparum [1], in the test on Plasmodium falciparum [2] and in the test with HepG2 were 94%, 99% and 0%, respectively.
For the compound `CCN(CC)CCN1C(=O)c2oc3ccc(F)cc3c(=O)c2C1c1cccc(Cl)c1` (stereo not drawn), the Inhibition in the test with Plasmodium falciparum [1] worked out at 99%; in the test with Plasmodium falciparum [2], 93%; with HepG2 it was 0%.
In the case of `O=C(O)C(F)(F)F.OCC1CCN(Cc2ccc(-c3cccc(-c4nc5ccccc5[nH]4)c3)cc2)CC1`, the Inhibition with Plasmodium falciparum [1] is on record as 100%; with Plasmodium falciparum [2] it was 6%; in the test on HepG2, 21%.
The corresponding values for `CN(C)Cc1ccc(-c2ccc(NC(=O)c3ccc4c(=O)n(Cc5ccccc5)cnc4c3)cc2)cc1` are 100%, 39% and 94%.
For `O=C(Nc1ccc(Cl)cc1)N[C@H]1CCN(Cc2ccc(OCCCN3CCCCC3)cc2)C1` the same measures were 100%, 0% and 29%.
For the compound `CN(C)Cc1c(O)ccc2oc(Cc3ccccc3)cc12.Cl`, the Inhibition in the test on Plasmodium falciparum [1] is reported as 99%; in the test with Plasmodium falciparum [2], 94%; in the test with HepG2 it was 0%.
The corresponding values for `CCCC[C@@H](C(=O)NCc1ccccc1C(F)(F)F)N1C(=O)CCC1C(=O)Nc1ccc([N+](=O)[O-])cc1` (stereo partly drawn) are 94%, 2% and 7%.
For `Cn1ccnc1CNC(=O)c1ccc(-c2cccc(-c3nc4cc(F)ccc4[nH]3)c2)cc1` the same measures were 96%, 8% and 8%.
The corresponding values for `COc1ccc(CC2(c3ccc(F)cc3)N=C(N)N(CCCc3ccc(F)c(F)c3)C2=O)cc1.O=C(O)C(F)(F)F` (stereo not drawn) are 98%, 98% and 42%.
For `Cc1nc2ccc(Nc3nccc(-c4c(-c5cccc(NC(=O)c6c(F)cccc6F)c5)nn5ccccc45)n3)cc2nc1C`, the Inhibition turned out to be 91% in the test with Plasmodium falciparum [1], 45% in the test with Plasmodium falciparum [2] and 55% in the test on HepG2.
On to `Cc1cccc2nc(-c3cccc(-c4cccc(NC(=O)CNc5ccc(C(N)=O)cc5)c4)c3)[nH]c12`, for which the Inhibition amounted to 100% in the test with Plasmodium falciparum [1], 56% in the test on Plasmodium falciparum [2] and 15% with HepG2.
With `COc1ccc(-n2nc(C(=O)NCc3ccccc3OC)c3ccccc3c2=O)cc1`, the Inhibition was found to be 100% in the test on Plasmodium falciparum [1], 94% with Plasmodium falciparum [2] and 2% in the test on HepG2.
Regarding `COc1ccc(NC(=O)c2cn(-c3ccc(C(C)(C)C)cc3)nc2C)cc1N1CCN(C)CC1`, the Inhibition with Plasmodium falciparum [1] is given as 96%; with Plasmodium falciparum [2], 71%; in the test on HepG2, 33%.
For `Cl.Oc1cccc(Nc2nc(NCC3CCCO3)c3ccccc3n2)c1` (stereo not drawn) the same measures were 100%, 87% and 0%.
For `CC(C)CCN1CCCN(Cc2cccc(C(=O)Nc3ccc(C(C)(C)C)cc3)c2)CC1.O=C(O)C(F)(F)F` the same measures were 85%, 1% and 33%.
Turning to `CC[C@H](C)CNC(=O)c1ccnc(-c2cccc(CN3CCC(N4CCCC4)CC3)c2)c1.O=C(O)C(F)(F)F`, the values for the Inhibition in the test with Plasmodium falciparum [1], with Plasmodium falciparum [2] and in the test with HepG2 were 97%, 12% and 0%, respectively.
For `CN(C)CCCn1cncc1-c1ccc2ncnc(Nc3ccc(OCc4ccccc4)cc3)c2c1` the same measures were 100%, 100% and 37%.
The corresponding values for `COc1ccc(S(=O)(=O)NC2CCN(c3cc(C)nc(Nc4cccc(C#N)c4)n3)CC2)cc1.O=C(O)C(F)(F)F` are 88%, 55% and 9%.
For `Cc1cc(N(C)C2CCN(C)C2)nc(Nc2ccc(Cl)cc2)n1` (stereo not drawn), the Inhibition came to 100% in the test on Plasmodium falciparum [1], 88% in the test on Plasmodium falciparum [2] and 8% in the test on HepG2.
In the case of `CS(=O)(=O)CCNCc1cccc(-c2ccc3c(Nc4ccc(Oc5cccnc5)cc4)ccnc3c2)c1`, the figures for the Inhibition in the test on Plasmodium falciparum [1], with Plasmodium falciparum [2] and in the test with HepG2 were 100%, 99% and 27%, respectively.
For the compound `COc1ccc(-c2cc(-c3ccc(S(C)(=O)=O)cc3)cnc2N)cn1`, the Inhibition in the test with Plasmodium falciparum [1] is listed as 94%; in the test with Plasmodium falciparum [2], 99%; in the test on HepG2 it was 5%.
The corresponding values for `CSC1=NC(=Nc2c(C)cccc2C)C2(CCCCC2)N1c1ccccc1Cl` are 95%, 57% and 22%.
For `CCC1CCc2cc(N)cc(-c3nc4c(c(C)nn4CC)c(=O)[nH]3)c2O1` (stereo not drawn) the same measures were 86%, 42% and 0%.
The corresponding values for `COc1ccccc1N1CCN(CCCCNC(=O)c2ccc(NC(=O)c3cc4ccccc4o3)cc2)CC1` are 84%, 2% and 9%.
Take `Cc1cccc2nc(C(=O)Nc3nc(CN4CCC(C)CC4)cs3)cn12`: the figures for the Inhibition in the test on Plasmodium falciparum [1], in the test on Plasmodium falciparum [2] and with HepG2 were 94%, 80% and 0%, respectively.
The corresponding values for `CCNC(=O)Nc1ccc(N(C)c2ccnc(Nc3ccc(CS(C)(=O)=O)cc3)n2)cc1.Cl` are 100%, 99% and 0%.
Take `Cl.ON=C1c2cc(OCCN3CCCCC3)c(Cl)cc2-c2cc(Cl)c(OCCN3CCCCC3)cc21`: the results for the Inhibition in the test with Plasmodium falciparum [1], with Plasmodium falciparum [2] and in the test with HepG2 were 97%, 98% and 99%, respectively.
For `OC(CNCc1ccccc1OCc1ccccc1)c1cccc(Br)c1` (stereo not drawn) the same measures were 100%, 97% and 0%.
For `COc1ccc2nccc([C@@H](O)CN3CCC(NCCc4c[nH]c5ccccc45)CC3)c2c1.O=C(O)C(=O)O` the same measures were 98%, 77% and 0%.

The values above are taken from ChEMBL document CHEMBL1157539, “Thousands of chemical starting points for antimalarial lead identification” (Nature, 2010).
